The whole screen tested about 300,000 compounds, of which about 2,400 (0.8%) were called active.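 The calls were made as follows: active = Every replicate reaches about 75%, or at least half do and their mean reaches it too (limit read from the data); inconclusive = At least half of replicates reach the limit but their mean does not; inactive = Under half of replicates reach the limit.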 For the sample, actives were picked, then their nearest neighbours and some compounds at random.

The nature of the assay: inhibitors of cytokine-induced beta cell apoptosis, primary screen, luminescence (AID 435005).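 Also: 0% = cytokine-treated negative control wells and 100% = positive control rescue; higher means more ATP so stronger rescue from cytokine killing.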 The note with it: INS-1E cytokine-induced death, ATP luminescence, 48 h; hits give high values; percent of positive-control rescue, neutral wells zero; concentration not given here.
Consider `COc1ccccc1-c1oc2ccccc2c1C#CCCCCO`, for which the protection from apoptosis was -5.68% (inactive).
The same measure for `COC(=O)c1sc(-c2ccc(C(C)(C)C)cc2)cc1NC(=O)/C=C/C(=O)O`: 99.2% (active); for `C/C(=N\NC(=O)Cc1ccc(Br)cc1)c1cccnc1`: -3.84% (inactive).
Turning to `CCOC(=O)c1cnc(-n2nc(C)cc2C)nc1Nc1cccc(C(C)=O)c1`, the protection from apoptosis was 8.92% (inactive).
The same measure for `C/C(N)=C(/C#N)C(=O)COC(=O)c1cc(-c2ccccc2)nc2ccc(Br)cc12`: 7.58% (inactive); for `Cc1ccc(S(=O)(=O)N2CCN(C(=O)Cn3c(=O)cnc4ccccc43)CC2)c(C)c1`: 3.1% (inactive).
In the case of `Cc1nc2ccccc2nc1N/N=C/c1ccc(O)cc1O`, the protection from apoptosis was 86.1% (active).
The same measure for `C#CCOCCOCCOCCNc1nc(N2CCN(C(=O)[C@H](CCC(=O)O)n3cc(CN)nn3)CC2)nc(N2CCN(C(=O)[C@H](CCC(=O)O)n3cc(CN)nn3)CC2)n1`: -5.06% (inactive).
The same measure for `COc1cc(NC(=O)c2cncc(-c3ccc(C#N)cc3)c2)cc(C(=O)Nc2cccc(C(F)(F)F)c2)c1`: 23.5% (inactive); for `CN(C(=O)c1cccc(NC(=O)Cc2ccc([N+](=O)[O-])cc2)c1)C1CCC1`: -5.07% (inactive); for `CC(NC(=O)COC(=O)c1ccc2ccccc2n1)c1ccccc1` (stereo not given): -4.86% (inactive).
Then `O=C(O)c1ccc(N/N=C/c2cn(-c3ccccc3)nc2-c2cccs2)cc1`, with -0.771% (inactive).
For the molecule `COc1cccc(CNCCc2c[nH]c3ccccc23)c1OCc1ccccc1F`, the protection from apoptosis was 82.8% (active).
The same measure for `Clc1ccc(C[n+]2cc(-c3ccccc3)n3c2CCC3)cc1`: -17.9% (inactive); for `COC(=O)c1ccc(/C=C/c2c(-c3ccc(OC)cc3)sc3ccccc23)cc1`: 5.7% (inactive); for `COc1cccc(NC(=O)NCc2ccc(F)cc2)c1`: -3.25% (inactive).
Then `O=C(NCCc1c[nH]c2ccccc12)C1CCN(Cc2ccc(Br)cc2)CC1`, with -12.4% (inactive); and `Cc1cc2nc(-c3ccc(NC(=O)c4cccnc4)cc3)oc2cc1C`, with 104% (active).
Regarding `CC(C)c1ccc(NC(=O)COC(=O)c2ccc(CN3CCCC3=O)cc2)cc1`, the protection from apoptosis was 3.42% (inactive).
Regarding `Clc1cccc(CN2COc3c(cc(Cl)c4cccnc34)C2)c1`, the protection from apoptosis is 85.5% (active).
The same measure for `CCNc1nc(-c2cc3ccccc3o2)cs1`: -12.4% (inactive); for `O=C(COC(=O)c1ccc(F)cc1)NCC1COc2ccccc2O1` (stereo not given): -5.32% (inactive); for `N#Cc1ccc(Oc2cc(C(F)(F)F)nc(-c3ccccn3)n2)cc1`: -3.82% (inactive).
In the case of `O=C(c1ccccc1)N1CCN(c2ccc([N+](=O)[O-])c(NCc3ccco3)c2)CC1`, the protection from apoptosis was 13.2% (inactive).
On to `O=C(COC(=O)C1CCCO1)Nc1nc(-c2ccc(F)cc2)cs1` (stereo not given), for which the protection from apoptosis is 0.639% (inactive).
Then `COc1cc(/C=N/Nc2nc3ccccc3s2)ccc1O`, with -9.44% (inactive); and `COc1cccc(/C=N/Nc2cc(C)nc(-c3ccccc3O)n2)c1O`, with 83.1% (active).
The same measure for `COc1ccccc1OCCNC(=O)C(CCSC)NC(=O)COc1ccccc1` (stereo not given): -1.66% (inactive); for `CCc1ccc(OCC2c3cc(OC)c(OC)cc3CCN2C(C)=O)cc1` (stereo not given): -2.37% (inactive).
For the molecule `Cc1cc(C)nc(N/N=C/c2ccncc2)n1`, the protection from apoptosis is -0.736% (inactive).
The same measure for `C=CC[C@H](CC(=O)NCCO)C(=O)N[C@@H](COC(=O)[C@@H](CC=C)Cc1ccc(F)cc1)Cc1c[nH]c2ccccc12`: 6.33% (inactive); for `Cc1ccc(-c2csc(NC(=O)C3=COCCO3)n2)cc1C`: 98.3% (active).
In the case of `Cc1cc(NC(=O)COC(=O)/C=C/c2ccc(C)o2)no1`, the protection from apoptosis is -0.145% (inactive).
Take `COC(=O)[C@]1(Cc2ccccc2)N[C@H](CN(C)S(=O)(=O)c2ccc(F)cc2)[C@@H]2C(=O)N(Cc3ccccc3)C(=O)[C@@H]21`: the protection from apoptosis was 10.3% (inactive).
In the case of `CCc1cccc(CC)c1NC(=S)Nc1ccc2cn[nH]c2c1`, the protection from apoptosis was -5.93% (inactive).
Then `COc1ccc(Sc2nc(-c3ccccc3)ncc2OC)cc1`, with -2.84% (inactive); and `CC(C)(C)c1cc(C(=O)N/N=C/c2ccc([N+](=O)[O-])s2)n[nH]1`, with 111% (active); and `CC(=O)Nc1ccc(S(=O)(=O)Nc2ccc(N3CCOCC3)c(F)c2)cc1`, with 2.71% (inactive).
With `CC[C@@H]1CCCCc2ccccc2[C@@H](C(=O)C[C@H](O)CC(C)=O)OC1=O`, the protection from apoptosis is -2.96% (inactive).
Regarding `COC(=O)c1c(NC(=O)COc2ccc(Cl)cc2Cl)sc2c1CC(C)(C)NC2(C)C`, the protection from apoptosis is 114% (active).
In the case of `CN(C)C(CNC(=O)c1ccc(OCc2cn3ccccc3n2)cc1)c1ccco1` (stereo not given), the protection from apoptosis was 0.439% (inactive).
With `Cc1c(CC(=O)NCCCCCC(=O)O)c(=O)oc2cc3occ(-c4ccccc4)c3cc12`, the protection from apoptosis is -7.43% (inactive).
The same measure for `NC(=O)C1CCN(C(=O)c2ccc(F)c(S(=O)(=O)N3CCOCC3)c2)CC1`: 0.339% (inactive); for `CCOc1ccccc1Nc1nnc(SCC(=O)NCC2CCCO2)s1` (stereo not given): -3.28% (inactive); for `COc1ccc(CNC(=O)COC(=O)C(CCSC)N2C(=O)c3ccccc3C2=O)cc1` (stereo not given): -1.57% (inactive).
Then `Cc1ccc(S(=O)(=O)N2CCN(c3ncnc4ccccc34)CC2)cc1`, with 102% (active); and `CCCCNc1c(-c2ccc(OC)c(Sc3ccc(OC)cc3)c2)nc2ccc(Cl)cn12`, with 16.9% (inactive); and `CC(C(=O)N1CCc2ccccc21)N(C)CC(=O)Nc1ccc(F)cc1` (stereo not given), with 6.77% (inactive).
The same measure for `Nc1nonc1-n1nnc(C(=O)N/N=C\c2ccncc2)c1CN1CCCCC1`: -8.98% (inactive); for `O=C(NCCc1ccc(C(F)(F)F)cc1)c1ccc2c(c1)OCO2`: 5.32% (inactive).
Consider `CCOc1ccc(S(=O)(=O)N2CCCCC2)cc1NC(=O)CN1CCCC1c1cccs1` (stereo not given), for which the protection from apoptosis is 108% (active).
The same measure for `O=C(COC(=O)c1cccnc1Cl)NC12CC3CC(CC(C3)C1)C2`: -1.6% (inactive).
The same measure for `C/C(=N\NC(=O)c1ccoc1C)c1ccccc1O`: 79.7% (active); for `COc1cccc2c(N/N=C/c3ccco3)cc(C)nc12`: 0.451% (inactive).
Then `Cc1ccc(C(=O)Nc2ccccc2-c2ccccc2)cc1S(=O)(=O)Nc1ccccc1`, with 12.9% (inactive); and `Cn1cncc1C#Cc1c(-c2ccsc2)sc2ccccc12`, with -6.24% (inactive); and `COc1ccc(S(=O)(=O)/N=C2\C=C(NS(=O)(=O)c3ccccc3)C(=O)c3ccccc32)cc1`, with 1.27% (inactive).
In the case of `Cc1onc(-c2c(F)cccc2Cl)c1C(=O)OCC(=O)N1C(C)CCCC1C` (stereo not given), the protection from apoptosis was 1.7% (inactive).
Turning to `COc1c(O)ccc2c1CN1CCc3cc4c(cc3C1C2)OCO4` (stereo not given), the protection from apoptosis is -2.11% (inactive).
For the molecule `O=C(NC(Nc1nc2ccc([N+](=O)[O-])cc2s1)(C(F)(F)F)C(F)(F)F)c1ccccc1`, the protection from apoptosis is 118% (active).

Source of the values: PubChem BioAssay AID435005 (Broad Institute, 2010).
